Measured values from ChEMBL document CHEMBL1961873, “Compounds: GSK PKIS; Assays: Nanosyn kinase panel” (2012).

Legend:
[1] = target: Protein kinase C gamma type (Homo sapiens) (UniProt P05129); settings: at 1 µM;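 further: each value is an averaged percent inhibition of the enzyme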
[2] = target: T1, Protein kinase C iota type (Homo sapiens) (UniProt P41743); settings: at 0.1 µM
T1 sequence (whole entry): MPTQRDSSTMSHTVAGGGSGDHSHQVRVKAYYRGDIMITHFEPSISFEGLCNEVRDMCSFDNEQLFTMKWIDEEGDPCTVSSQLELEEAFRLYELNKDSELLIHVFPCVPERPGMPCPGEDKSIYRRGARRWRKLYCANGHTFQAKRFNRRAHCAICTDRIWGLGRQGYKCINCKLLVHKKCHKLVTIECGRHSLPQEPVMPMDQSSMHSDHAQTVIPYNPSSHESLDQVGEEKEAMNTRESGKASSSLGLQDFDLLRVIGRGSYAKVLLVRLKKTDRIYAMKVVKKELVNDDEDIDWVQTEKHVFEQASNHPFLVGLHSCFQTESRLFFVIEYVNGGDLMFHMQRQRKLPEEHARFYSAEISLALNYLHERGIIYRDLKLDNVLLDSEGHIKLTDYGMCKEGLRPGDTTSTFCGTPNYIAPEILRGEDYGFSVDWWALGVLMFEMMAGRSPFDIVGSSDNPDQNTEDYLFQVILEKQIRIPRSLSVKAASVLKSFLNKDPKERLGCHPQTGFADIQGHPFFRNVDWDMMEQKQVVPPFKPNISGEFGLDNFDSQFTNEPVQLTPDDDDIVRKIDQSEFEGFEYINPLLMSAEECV

[3] = target: T1, Protein kinase C iota type (Homo sapiens); settings: at 1 µM
[4] = target: Protein kinase C theta type (Homo sapiens) (UniProt Q04759); settings: at 0.1 µM
[5] = target: Protein kinase C theta type (Homo sapiens) (UniProt Q04759); settings: at 1 µM
[6] = target: Protein kinase C beta type (Homo sapiens) (UniProt P05771); settings: at 0.1 µM
[7] = target: Protein kinase C beta type (Homo sapiens) (UniProt P05771); settings: at 1 µM
[8] = target: T2, Serine/threonine-protein kinase D1 (Homo sapiens) (UniProt Q15139); settings: at 0.1 µM
T2 sequence (whole entry): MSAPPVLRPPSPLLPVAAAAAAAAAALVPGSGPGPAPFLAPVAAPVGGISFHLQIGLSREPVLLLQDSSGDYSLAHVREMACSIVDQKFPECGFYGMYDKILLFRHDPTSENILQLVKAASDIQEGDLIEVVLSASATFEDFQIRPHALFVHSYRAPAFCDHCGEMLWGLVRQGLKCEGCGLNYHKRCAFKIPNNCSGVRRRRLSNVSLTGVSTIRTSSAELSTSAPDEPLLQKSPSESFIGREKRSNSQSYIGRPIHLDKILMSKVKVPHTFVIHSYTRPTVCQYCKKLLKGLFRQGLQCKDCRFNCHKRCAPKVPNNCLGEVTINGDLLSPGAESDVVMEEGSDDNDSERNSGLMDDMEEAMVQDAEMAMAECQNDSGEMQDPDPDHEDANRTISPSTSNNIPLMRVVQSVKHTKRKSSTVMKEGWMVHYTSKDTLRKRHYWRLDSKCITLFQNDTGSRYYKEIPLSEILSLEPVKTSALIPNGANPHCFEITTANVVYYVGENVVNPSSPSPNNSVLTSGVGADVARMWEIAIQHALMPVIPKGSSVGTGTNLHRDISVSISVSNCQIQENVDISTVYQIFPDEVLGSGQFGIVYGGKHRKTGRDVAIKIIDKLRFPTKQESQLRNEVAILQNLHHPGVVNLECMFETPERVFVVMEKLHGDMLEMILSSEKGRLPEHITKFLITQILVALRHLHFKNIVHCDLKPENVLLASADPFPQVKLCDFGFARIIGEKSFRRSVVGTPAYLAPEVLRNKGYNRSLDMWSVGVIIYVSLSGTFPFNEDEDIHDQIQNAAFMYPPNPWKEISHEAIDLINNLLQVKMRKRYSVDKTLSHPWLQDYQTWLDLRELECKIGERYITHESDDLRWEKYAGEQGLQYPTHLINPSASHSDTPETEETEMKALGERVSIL

[9] = target: T2, Serine/threonine-protein kinase D1 (Homo sapiens); settings: at 1 µM
[10] = target: T3, Serine/threonine-protein kinase D2 (Homo sapiens) (UniProt Q9BZL6); settings: at 0.1 µM
T3 sequence (whole entry): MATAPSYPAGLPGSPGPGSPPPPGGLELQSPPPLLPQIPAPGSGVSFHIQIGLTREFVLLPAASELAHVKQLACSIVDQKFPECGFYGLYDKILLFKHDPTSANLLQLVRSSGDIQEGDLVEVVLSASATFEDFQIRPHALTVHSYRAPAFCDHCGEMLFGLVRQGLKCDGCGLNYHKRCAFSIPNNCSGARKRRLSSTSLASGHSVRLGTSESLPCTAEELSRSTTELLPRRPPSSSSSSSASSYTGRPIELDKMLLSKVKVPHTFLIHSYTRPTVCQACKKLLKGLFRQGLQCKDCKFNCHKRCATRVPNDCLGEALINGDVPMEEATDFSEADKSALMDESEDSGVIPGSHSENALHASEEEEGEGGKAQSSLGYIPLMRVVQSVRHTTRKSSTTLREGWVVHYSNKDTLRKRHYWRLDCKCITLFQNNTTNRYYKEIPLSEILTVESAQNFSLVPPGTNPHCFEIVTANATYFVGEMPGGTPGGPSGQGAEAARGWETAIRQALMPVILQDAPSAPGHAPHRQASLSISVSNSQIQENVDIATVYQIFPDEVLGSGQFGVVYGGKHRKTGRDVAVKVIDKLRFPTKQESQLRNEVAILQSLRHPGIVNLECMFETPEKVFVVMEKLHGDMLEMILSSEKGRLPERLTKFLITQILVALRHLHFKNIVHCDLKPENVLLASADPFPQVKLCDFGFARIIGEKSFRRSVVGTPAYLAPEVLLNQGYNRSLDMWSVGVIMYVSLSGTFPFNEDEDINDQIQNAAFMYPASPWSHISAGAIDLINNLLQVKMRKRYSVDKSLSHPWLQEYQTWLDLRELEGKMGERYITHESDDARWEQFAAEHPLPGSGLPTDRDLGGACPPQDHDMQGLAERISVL

[11] = target: T3, Serine/threonine-protein kinase D2 (Homo sapiens); settings: at 1 µM
[12] = target: T4, Serine/threonine-protein kinase D3 (Homo sapiens) (UniProt O94806); settings: at 0.1 µM
T4 sequence (whole entry): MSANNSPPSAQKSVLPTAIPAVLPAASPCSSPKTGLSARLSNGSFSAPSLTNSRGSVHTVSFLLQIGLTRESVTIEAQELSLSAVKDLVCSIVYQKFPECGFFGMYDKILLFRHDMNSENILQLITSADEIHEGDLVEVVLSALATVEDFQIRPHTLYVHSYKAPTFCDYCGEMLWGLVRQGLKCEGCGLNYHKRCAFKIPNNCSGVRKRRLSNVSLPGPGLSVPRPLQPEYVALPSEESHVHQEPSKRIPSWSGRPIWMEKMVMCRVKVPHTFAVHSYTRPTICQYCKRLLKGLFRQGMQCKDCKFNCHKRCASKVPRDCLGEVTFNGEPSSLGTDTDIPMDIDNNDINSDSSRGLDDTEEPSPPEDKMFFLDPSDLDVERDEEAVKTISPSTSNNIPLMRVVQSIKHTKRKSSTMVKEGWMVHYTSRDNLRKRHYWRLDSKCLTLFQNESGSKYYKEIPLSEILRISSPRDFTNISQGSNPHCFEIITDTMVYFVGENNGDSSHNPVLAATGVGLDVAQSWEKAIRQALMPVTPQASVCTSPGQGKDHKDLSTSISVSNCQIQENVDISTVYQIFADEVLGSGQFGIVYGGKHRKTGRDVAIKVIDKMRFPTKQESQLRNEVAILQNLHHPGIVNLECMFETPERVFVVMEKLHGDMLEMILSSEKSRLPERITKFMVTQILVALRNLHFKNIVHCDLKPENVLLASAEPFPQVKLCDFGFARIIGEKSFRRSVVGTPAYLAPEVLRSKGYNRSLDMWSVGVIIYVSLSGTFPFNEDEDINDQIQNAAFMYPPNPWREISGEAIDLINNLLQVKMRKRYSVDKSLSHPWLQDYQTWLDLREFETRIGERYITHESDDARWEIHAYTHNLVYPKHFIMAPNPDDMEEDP

[13] = target: T4, Serine/threonine-protein kinase D3 (Homo sapiens); settings: at 1 µM
[14] = target: T5, cGMP-dependent protein kinase 1 (Homo sapiens) (UniProt Q13976); settings: at 0.1 µM
T5 sequence (whole entry): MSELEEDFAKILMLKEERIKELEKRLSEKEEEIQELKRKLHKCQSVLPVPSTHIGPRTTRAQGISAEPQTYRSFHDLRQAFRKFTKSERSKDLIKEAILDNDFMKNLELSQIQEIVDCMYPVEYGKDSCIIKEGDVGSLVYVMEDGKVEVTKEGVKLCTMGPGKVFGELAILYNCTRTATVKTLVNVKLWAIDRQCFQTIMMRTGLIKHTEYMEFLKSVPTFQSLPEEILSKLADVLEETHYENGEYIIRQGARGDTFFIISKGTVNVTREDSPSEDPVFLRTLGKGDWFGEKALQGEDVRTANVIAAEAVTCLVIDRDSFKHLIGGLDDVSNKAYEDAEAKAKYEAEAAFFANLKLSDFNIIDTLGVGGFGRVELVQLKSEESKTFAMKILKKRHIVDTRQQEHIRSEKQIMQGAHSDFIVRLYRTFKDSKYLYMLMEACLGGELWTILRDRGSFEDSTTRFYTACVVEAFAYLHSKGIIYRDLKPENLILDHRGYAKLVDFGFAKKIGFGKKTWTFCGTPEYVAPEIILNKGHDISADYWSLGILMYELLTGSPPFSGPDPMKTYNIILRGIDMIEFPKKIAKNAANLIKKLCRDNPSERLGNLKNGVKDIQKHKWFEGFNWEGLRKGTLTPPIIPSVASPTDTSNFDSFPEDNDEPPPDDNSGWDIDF

[15] = target: T5, cGMP-dependent protein kinase 1 (Homo sapiens); settings: at 1 µM
[16] = target: T6, cGMP-dependent protein kinase 2 (Homo sapiens) (UniProt Q13237); settings: at 0.1 µM
T6 sequence (whole entry): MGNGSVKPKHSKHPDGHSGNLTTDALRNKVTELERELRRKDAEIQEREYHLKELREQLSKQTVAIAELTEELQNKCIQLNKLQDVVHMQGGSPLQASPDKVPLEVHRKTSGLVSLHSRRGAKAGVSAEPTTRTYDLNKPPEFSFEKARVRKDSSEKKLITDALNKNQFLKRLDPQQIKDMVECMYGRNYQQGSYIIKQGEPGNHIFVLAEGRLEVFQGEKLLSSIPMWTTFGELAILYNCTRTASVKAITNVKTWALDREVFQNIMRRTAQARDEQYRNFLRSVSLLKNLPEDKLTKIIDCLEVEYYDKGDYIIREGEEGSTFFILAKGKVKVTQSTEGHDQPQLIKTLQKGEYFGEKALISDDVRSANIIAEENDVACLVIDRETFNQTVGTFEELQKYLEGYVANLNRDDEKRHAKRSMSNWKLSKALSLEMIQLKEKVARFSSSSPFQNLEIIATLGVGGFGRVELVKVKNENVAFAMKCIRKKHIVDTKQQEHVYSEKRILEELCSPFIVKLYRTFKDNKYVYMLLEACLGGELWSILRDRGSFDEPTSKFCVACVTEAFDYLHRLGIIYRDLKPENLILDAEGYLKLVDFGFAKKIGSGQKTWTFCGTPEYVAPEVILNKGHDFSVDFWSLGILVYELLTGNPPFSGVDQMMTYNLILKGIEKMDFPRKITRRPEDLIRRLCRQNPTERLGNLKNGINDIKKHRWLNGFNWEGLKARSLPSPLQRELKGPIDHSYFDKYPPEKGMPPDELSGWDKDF

[17] = target: T6, cGMP-dependent protein kinase 2 (Homo sapiens); settings: at 1 µM
[18] = target: T7, cAMP-dependent protein kinase catalytic subunit PRKX (Homo sapiens) (UniProt P51817); settings: at 0.1 µM
T7 sequence (whole entry): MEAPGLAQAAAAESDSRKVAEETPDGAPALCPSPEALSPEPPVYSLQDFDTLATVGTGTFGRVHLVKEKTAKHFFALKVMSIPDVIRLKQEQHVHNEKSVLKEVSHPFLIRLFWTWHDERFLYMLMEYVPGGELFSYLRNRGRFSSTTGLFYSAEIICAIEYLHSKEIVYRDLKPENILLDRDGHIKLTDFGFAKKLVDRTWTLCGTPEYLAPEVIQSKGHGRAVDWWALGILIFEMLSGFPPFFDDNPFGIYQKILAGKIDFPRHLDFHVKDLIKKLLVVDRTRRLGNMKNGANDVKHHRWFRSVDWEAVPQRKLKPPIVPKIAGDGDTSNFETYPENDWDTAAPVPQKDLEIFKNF

[19] = target: T7, cAMP-dependent protein kinase catalytic subunit PRKX (Homo sapiens); settings: at 1 µM
[20] = target: Rho-associated protein kinase 1 (Homo sapiens) (UniProt Q13464); settings: at 0.1 µM;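 further: values are mean percent inhibition of ROCK1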
Chain of Rho-associated protein kinase 1 (Homo sapiens) (Q13464 2-1354 limits assumed): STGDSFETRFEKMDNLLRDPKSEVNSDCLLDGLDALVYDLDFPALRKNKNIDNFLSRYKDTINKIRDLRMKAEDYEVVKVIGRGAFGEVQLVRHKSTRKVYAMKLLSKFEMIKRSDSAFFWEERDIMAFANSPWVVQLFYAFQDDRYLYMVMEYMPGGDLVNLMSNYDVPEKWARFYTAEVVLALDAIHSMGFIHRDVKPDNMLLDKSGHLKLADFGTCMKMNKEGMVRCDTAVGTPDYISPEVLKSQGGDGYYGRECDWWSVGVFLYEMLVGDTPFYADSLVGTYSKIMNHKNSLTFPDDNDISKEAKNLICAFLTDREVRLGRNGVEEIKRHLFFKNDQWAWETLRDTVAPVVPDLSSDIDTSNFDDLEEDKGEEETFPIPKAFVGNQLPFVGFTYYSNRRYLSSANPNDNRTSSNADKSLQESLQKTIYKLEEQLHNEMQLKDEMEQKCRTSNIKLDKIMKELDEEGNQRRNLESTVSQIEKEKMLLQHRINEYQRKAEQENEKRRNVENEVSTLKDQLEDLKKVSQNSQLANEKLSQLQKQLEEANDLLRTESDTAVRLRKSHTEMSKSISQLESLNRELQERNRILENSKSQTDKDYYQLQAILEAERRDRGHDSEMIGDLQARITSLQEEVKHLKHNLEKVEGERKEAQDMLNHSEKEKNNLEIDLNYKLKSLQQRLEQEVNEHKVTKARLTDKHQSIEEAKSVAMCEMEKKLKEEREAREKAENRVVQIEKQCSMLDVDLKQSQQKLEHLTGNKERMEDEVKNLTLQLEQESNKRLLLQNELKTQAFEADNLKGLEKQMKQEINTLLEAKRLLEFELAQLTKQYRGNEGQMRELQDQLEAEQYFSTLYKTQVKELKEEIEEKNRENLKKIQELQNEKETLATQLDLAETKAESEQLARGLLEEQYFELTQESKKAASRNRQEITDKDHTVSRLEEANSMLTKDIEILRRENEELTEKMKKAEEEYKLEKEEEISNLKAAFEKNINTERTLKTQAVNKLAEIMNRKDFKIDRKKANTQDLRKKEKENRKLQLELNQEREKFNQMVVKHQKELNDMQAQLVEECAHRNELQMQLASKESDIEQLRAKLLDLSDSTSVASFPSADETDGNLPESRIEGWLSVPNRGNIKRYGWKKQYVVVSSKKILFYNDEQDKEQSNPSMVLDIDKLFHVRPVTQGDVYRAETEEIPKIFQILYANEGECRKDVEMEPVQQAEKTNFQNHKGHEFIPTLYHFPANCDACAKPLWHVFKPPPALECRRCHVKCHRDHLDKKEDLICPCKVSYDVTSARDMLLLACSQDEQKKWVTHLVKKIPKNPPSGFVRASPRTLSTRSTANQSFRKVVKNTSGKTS

Chain of Protein kinase C beta type (Homo sapiens) (P05771 2-671 limits assumed): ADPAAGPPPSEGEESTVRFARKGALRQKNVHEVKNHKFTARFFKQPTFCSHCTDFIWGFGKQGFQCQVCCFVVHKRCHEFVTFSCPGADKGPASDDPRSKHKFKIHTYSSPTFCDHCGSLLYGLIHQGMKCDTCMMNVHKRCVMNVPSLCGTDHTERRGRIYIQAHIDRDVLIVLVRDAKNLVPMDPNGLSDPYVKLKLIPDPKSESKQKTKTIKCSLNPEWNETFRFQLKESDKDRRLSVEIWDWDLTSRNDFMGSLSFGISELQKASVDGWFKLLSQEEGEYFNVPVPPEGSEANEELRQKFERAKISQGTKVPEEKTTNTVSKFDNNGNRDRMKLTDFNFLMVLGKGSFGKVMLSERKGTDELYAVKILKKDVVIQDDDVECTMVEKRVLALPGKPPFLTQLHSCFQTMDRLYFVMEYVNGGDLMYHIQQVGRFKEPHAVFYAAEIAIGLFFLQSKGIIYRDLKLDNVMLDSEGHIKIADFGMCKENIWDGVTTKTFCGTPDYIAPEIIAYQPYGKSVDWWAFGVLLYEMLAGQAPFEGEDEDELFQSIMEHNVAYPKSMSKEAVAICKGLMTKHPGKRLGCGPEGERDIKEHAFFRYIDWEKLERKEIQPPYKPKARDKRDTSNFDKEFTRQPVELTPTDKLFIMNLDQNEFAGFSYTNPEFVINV
Chain of Protein kinase C theta type (Homo sapiens) (Q04759 whole entry, looked up): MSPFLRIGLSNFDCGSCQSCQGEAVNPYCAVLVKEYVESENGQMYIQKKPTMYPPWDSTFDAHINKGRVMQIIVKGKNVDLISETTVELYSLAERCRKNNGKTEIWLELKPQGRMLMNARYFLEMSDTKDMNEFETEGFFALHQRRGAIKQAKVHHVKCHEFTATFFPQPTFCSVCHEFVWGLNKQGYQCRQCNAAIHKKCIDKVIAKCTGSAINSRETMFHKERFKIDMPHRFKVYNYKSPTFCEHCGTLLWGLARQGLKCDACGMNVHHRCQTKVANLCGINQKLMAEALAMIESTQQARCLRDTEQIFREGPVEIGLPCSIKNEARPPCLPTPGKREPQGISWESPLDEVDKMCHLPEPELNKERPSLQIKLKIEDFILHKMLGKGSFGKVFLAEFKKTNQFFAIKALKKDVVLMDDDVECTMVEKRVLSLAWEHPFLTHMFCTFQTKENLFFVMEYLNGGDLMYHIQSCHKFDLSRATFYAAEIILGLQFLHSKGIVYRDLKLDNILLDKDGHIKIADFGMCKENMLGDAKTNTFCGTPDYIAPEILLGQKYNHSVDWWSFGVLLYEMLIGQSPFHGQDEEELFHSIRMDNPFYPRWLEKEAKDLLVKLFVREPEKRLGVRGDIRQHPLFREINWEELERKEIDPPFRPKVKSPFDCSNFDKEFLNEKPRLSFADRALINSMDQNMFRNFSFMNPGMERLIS

Row | SMILES | inhibition [1] | inhibition [2] | inhibition [3] | inhibition [4] | inhibition [5] | inhibition [6] | inhibition [7] | inhibition [8] | inhibition [9] | inhibition [10] | inhibition [11] | inhibition [12] | inhibition [13] | inhibition [14] | inhibition [15] | inhibition [16] | inhibition [17] | inhibition [18] | inhibition [19] | inhibition [20]
1 | Nc1nccc(-c2c(-c3ccc(F)cc3)ncn2C2CCC(O)CC2)n1 (stereo not given) | 2.37% | 1.25% | 0.01% | -0.81% | 0.4% | 1.56% | 16.3% | 0.14% | 18.5% | 0.03% | 23.3% | -0.31% | 19.4% | -1.29% | 0.27% | -0.66% | -0.24% | -0.76% | -0.96% | 0.4%
2 | COc1cccc(/C=N/Nc2ncnc3c2cnn3-c2cccc(OC)c2)c1 | 6.32% | 1.63% | 1.72% | 1.69% | 4% | 0.47% | 1.93% | 3.52% | 8.09% | 2.74% | 1.36% | 3.64% | 2.93% | 3.82% | 4.05% | 1.19% | 3.17% | 0.44% | 1.94% | 2.52%
3 | NC(=O)c1ccc(Oc2nccc(-c3c(-c4ccc(F)cc4)ncn3C3CCNCC3)n2)cc1 | 2.68% | 2.53% | 1.91% | 3.83% | 3.82% | 1.9% | 5.22% | 4.57% | 6.71% | 4.04% | 3.14% | 4.58% | 5.2% | 4.67% | 6.78% | 5.65% | 6.43% | 3.5% | 3.99% | 2.81%
4 | C#Cc1cccc(Nc2ncnc3ccc(OCCCCNCCS(C)(=O)=O)cc23)c1 | 7.74% | 2.69% | 1.19% | 3.71% | 5.27% | 1.93% | 6.61% | 2.59% | 25% | 4.1% | 26.7% | 3.35% | 15% | 1.04% | 7.37% | 2.75% | 8.83% | 2.48% | 4.38% | 1.86%
